A selection: hits, their analogues and other compounds. The true share with any hit is near 7.5%.
Rab9 promoter act: qHTS Assay for Rab9 Promoter Activators. Huh7 Rab9 promoter-luciferase reporter, luminescence, 24 h. Potency, µM (series often up to 9.22 µM), without a hit: at the highest dose activation, negative = inhibition, most hits filed as activators. hit rate 2.8% among 320,000. AID 485297, 2010; further: % of control where 0% means no effect; nearly all actives have a fitted effect of over 60% in size
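Measured in stably transfected Huh7 cells bearing a Rab9 promoter–luciferase construct: 24 h compound treatment at 37 °C, followed by luminescence detection.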
NPC1 prom act: qHTS Assay for NPC1 Promoter Activators. Huh7 NPC1 promoter luciferase reporter, 24 h. Potency, µM (titrated, usually from 9.22 µM), without a hit: at the highest dose activation, actives largely listed as activators. hit rate 2.4% among 320,000; further: % of control where 0% means no effect; nearly all actives have a fitted effect of over 60% in size
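Cells: Huh7 expressing luciferase under the NPC1 promoter, 1500/well. Seeded 2 h, compound added, incubated 24 h at 37 °C. Luciferase reagent, 10 min ambient, then luminescence.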
ELG1 genotoxic: qHTS screen for small molecules that induce genotoxicity in human embryonic kidney (HEK293T) cells expressing luciferase-tagged ELG1; HEK293T ELG1-luciferase reporter, luminescence, 16 h; Potency, µM (top dose mostly 46 µM), without a hit: at the top dose activity change, positive = activation, most hits filed as activators; AID 504466, 2011; hit rate 1.3% among 330,000; further: % of control where 0% means no effect; nearly all actives have a fitted effect of over 60% in size
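Quantitative HTS format in 1536-well plates. HEK293T ELG1-luciferase reporter cells receive test compound and are incubated 16 hr at 37 °C, 5% CO2; ONE-Glo added, 30 min room temperature, then luminescence read.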
SMN2 splice up: qHTS Assay for Enhancers of SMN2 Splice Variant Expression; HEK293 SMN2-luciferase splicing reporter, luminescence, 30-36 h; Potency, µM (doses to about 46.1 µM), inactives show at the top dose activity change, positive = activation, usual class: activators; hit rate 2.8% among 210,000; further: % of control where 0% means no effect; nearly all actives have a fitted effect of over 55% in size
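HEK293 cells carry an SMN2 minigene-luciferase reporter in which exon 7 inclusion puts luciferase in frame. Cells were seeded at 2000 cells/well, attached for 10-12 hours, then exposed to compounds for 30-36 hours at 37C before ONE-Glo luminescence.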
FLuc modulator: qHTS profiling assay for firefly luciferase inhibitor/activator using purifed enzyme and Km concentrations of substrates (counterscreen for miR-21 project); Luciferin 4-monooxygenase (Photinus pyralis), P08659; purified FLuc, Km substrates, luminescence inhibition; Potency, µM (titrated, usually from 57.5 µM), for the others: at the highest dose activity change, negative = inhibition, most hits filed as inhibitors; hit rate 6.9% among 360,000; AID 588342, 2011;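 further: plate controls were vehicle for no effect and reference inhibitor for full effect; nearly all actives have a fitted effect of over 55% in size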
Target sequence (P08659 whole entry, looked up): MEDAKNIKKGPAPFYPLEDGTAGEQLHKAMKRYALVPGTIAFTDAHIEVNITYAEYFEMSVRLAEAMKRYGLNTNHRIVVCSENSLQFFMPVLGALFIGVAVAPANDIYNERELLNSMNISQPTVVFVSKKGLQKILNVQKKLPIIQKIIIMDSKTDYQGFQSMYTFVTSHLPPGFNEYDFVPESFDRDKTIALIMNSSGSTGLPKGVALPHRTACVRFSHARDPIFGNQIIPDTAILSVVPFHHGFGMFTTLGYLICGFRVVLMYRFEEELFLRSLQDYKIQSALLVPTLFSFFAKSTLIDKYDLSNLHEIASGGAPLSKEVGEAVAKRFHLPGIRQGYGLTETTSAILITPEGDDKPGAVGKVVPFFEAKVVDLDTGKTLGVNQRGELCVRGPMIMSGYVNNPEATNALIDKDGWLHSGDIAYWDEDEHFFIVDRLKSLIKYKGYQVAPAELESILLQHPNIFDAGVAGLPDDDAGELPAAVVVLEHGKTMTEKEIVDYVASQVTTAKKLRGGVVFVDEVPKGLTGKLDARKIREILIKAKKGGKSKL
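Purified P. pyralis luciferase, 10 nM final, with Km-level 10 uM D-luciferin and 10 uM ATP in 50 mM Tris acetate pH 7.5, 10 mM Mg acetate, 0.01% Tween-20, 0.05% BSA; 6-point qHTS titration about 60 µM downward; luminescence read.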
An asterisk follows results filed as active; ? = inconclusive; . = not tested or not shown; [ ] = remark or other dose. The call rests on the fitted dose curve; in most records, active means well fitted curve in the direction sought with a large enough effect; inconclusive means small, poorly fitted or top-dose-only effect, or another doubt; inactive means no such curve, though single readings can be large; an effect the other way counts as inactive or inconclusive. Potency means the concentration at half of the fitted maximal effect.

SMILES	Rab9 promoter act	NPC1 prom act	ELG1 genotoxic	SMN2 splice up	FLuc modulator
CCn1nc(-c2ccccc2)nc2c(=O)n(C)c(=O)nc1-2	-31%	-2%	5%	7.1µM*	?
COc1ccccc1N1CCN(Cc2ccc(Br)s2)CC1	-6%	-2%	-7%	5%	-1%
CC(=O)C1(c2ccccc2)CCN(C(=O)C2CCC(=O)N(CCc3cccc(F)c3)C2)CC1 (stereo not given)	2%	-4%	-12%	.	2%
Cc1cccc(OP(N)(=O)Oc2cccc(C)c2)c1	-8%	-3%	-1%	.	0%
O=C1NC(=O)N(c2ccccc2)C(=O)/C1=C/C=C/c1ccco1	14%	17%	15%	.	?
COc1ccc(-c2nn(CCC#N)cc2C(=O)Nc2ccc(C(C)=O)cc2)cc1[N+](=O)[O-]	4%	4%	9%	.	4%
C=CCn1c(O)c(C(C)=NCCCN(C)C)c(=O)[nH]c1=O	1%	-3%	0%	.	-2%
O=C(Oc1ccc2ccccc2c1Cl)N1CCCC1	2µM*	2.8µM*	2.1µM*	13µM*	12µM*
COc1ccccc1N1CCN(Cc2cccc(Br)c2)CC1	-11%	-5%	-4%	.	-1%
Cc1ccc(N2C(=O)NC(=O)/C(=C/c3ccc(-c4ccc(C(=O)O)c(Cl)c4)o3)C2=O)cc1	-2%	-3%	-11%	6%	11µM*
OC(c1ccccc1)(c1ccccc1)C1CCCN1 (stereo not given)	3.2µM*	-37%	?	19%	12µM*
CC(C)c1ccc(C(c2c(O)c3ccccc3oc2=O)c2c(O)c3ccccc3oc2=O)cc1	.	.	.	1%[9.22 µM]	.
O=C1NC(=O)C(=Cc2cc(Cl)ccc2OCc2ccc(C(=O)O)cc2)C(=O)N1	-1%	-2%	0%	-9%	24µM*
CCCC(C)(COC(N)=O)COC(N)=O	.	.	.	4%	.
CCc1ccc(NC(=O)c2cccn(Cc3cccc([N+](=O)[O-])c3)c2=O)cc1	.	.	.	.	9.5µM*
Cc1ccc(-n2c(C)cc(/C=C3/C(=O)NC(=O)N(Cc4ccco4)C3=O)c2C)cc1	-1%	0%	1%	-19%	19µM*
O=C1NC(=O)C(=Cc2ccc(Sc3ccccc3)o2)C(=O)N1	0%	1%	?	.	24µM*
Cc1ccc(Cn2cccc(C(=O)Nc3ccc4c(c3)OCCO4)c2=O)cc1	.	.	.	.	8.5µM*
COc1ccc(-c2nc3ccccc3c(=O)n2-c2nccs2)cc1	9%	1%	-1%	1%	24µM*
Cc1ccsc1/C=C1\C(=O)NC(=S)N(C)C1=O	-5%	0%	?	.	15µM*
O=C1NC(=O)C(=Cc2ccc(-c3ccc(Cl)cc3)o2)C(=O)N1	0%	0%	-16%	.	6.7µM*
CCN1C(=O)/C(=C/c2ccc3c(c2)CCN3CCCCl)C(=O)NC1=S	1%	-1%	?	-17%	?
CCCCOC(=O)c1ccccc1C(=O)OCCCC	-5%	-2%	1%	-2%	2%
COc1ccc(NC(=O)c2cn(CCC#N)nc2-c2cccc(Br)c2)cc1	0%	1%	1%	.	2%
CCCOc1ccc(C(=O)Nc2ccc(-c3cc4ccccc4oc3=O)c(C)c2)cc1	.	.	.	-63%	1.7µM*
SMILES	Rab9 promoter act	NPC1 prom act	ELG1 genotoxic	SMN2 splice up	FLuc modulator
CCCCOc1ccc(CN2CCN(CCO)CC2)cc1	7%	9%	?	-12%	-14%
O=C(Oc1ccccc1)c1cc2ccccc2o1	0%	0%	1%	1%	9.5µM*
O=C(Oc1c(Cl)cc(Cl)c2ccccc12)N1CCCCC1	0%	6%	?	-13%	?
O=C(Nc1ccc2c(c1)OCO2)c1cccn(Cc2cccc(F)c2)c1=O	.	.	.	.	27µM*
Cc1ccc2nc3c(cc2c1)CC1(C(=O)N(C)C(=O)N(C)C1=O)C1COCCN31 (stereo not given)	23%	20%	?	.	15µM*
C=C(C)CCl	.	.	.	4%	.
CCOc1ccc(-c2nc3ccc(-c4nc5ccc(N6CCN(C)CC6)cc5[nH]4)cc3[nH]2)cc1	.	.	.	4µM*	.
O=C(Oc1ccc2ccc(OC(=O)N3CCCCCC3)cc2c1)N1CCCCCC1	13%	15%	?	-36%	13µM*
Cc1cccc(-n2c(=S)[nH]c3ccccc3c2=O)n1	3%	1%	18%	-19%	-1%
CCN(CC)C(=O)Oc1ccc2ccccc2c1Cl	28%	16%	13%	?	17µM*
O=C(Nc1ccc2c(c1)OCO2)c1cccn(Cc2ccccc2)c1=O	.	.	.	.	17µM*
CC(C)NC(=O)N1CC[C@@]2(CCCNC2)C1	.	.	.	-1%	.
O=C1NC(=O)N(c2ccc3c(c2)OCO3)C(=O)/C1=C/c1ccsc1	-7%	-2%	3%	19%	19µM*
CCOc1ccc2nc(N3CCC(C(=O)Nc4ccc(Br)cc4F)CC3)sc2c1	.	.	.	13µM*	15µM*
CCS(=O)(=O)N1Cc2ccccc2CC1C(=O)NCC12CC3CC(CC(C3)C1)C2 (stereo not given)	-1%	-3%	-3%	?	-1%
CCN1C(=O)/C(=C\c2ccc([N+](=O)[O-])s2)C(=O)NC1=S	2%	-19%	-13%	-24%	8.5µM*
C=C(C)Cn1c(=O)n(CC2CS2)c2ccccc21 (stereo not given)	-8%	-9%	-3%	-26%	3%
Cc1ccccc1-n1c(O)c(/C=N/NC(=O)c2ccccc2O)c(=O)[nH]c1=S	23%	17%	17%	.	11µM*
Cc1ccc2nc(N3CCN(C)CC3)[nH]c2c1	?	?	16µM*	104%	27µM*
COc1ccc(/C=C/C(=O)Nc2ccc(C)cc2)cc1	.	.	.	?	6.7µM*
Cc1ccc(OCC(=O)N/N=C\c2ccc(O)c([N+](=O)[O-])c2)c([N+](=O)[O-])c1	-3%	1%	1%	-11%	27µM*
O=C(Cn1cc(C(=O)c2ccccc2)c2ccccc21)NCc1ccco1	21%	5%	0%	.	?
CNCCc1c(C)n[nH]c1C	3%	-8%	0%	-11%	8%
CCOc1cc2c(cc1OCC)-n1cccc1C(c1ccc(F)c(OC)c1)NC2 (stereo not given)	-7%	4%	0%	.	1%
Clc1ccccc1Nc1ncnc(-n2cccc2)n1	3.5µM*	2.8µM*	?	?	7.6µM*
O=C(Nc1ccccc1F)Oc1cccc(OC(=O)Nc2ccccc2F)c1	2.8µM*	3.5µM*	10%	.	17µM*

Screens: PubChem, National Center for Advancing Translational Sciences (NCATS)
